Results: the supplement of paper PMC11732987, “Enantioselective OTUD7B fragment discovery through chemoproteomics screening and high-throughput optimisation” (Communications Chemistry, 2025)

Legend:
Assay in all cases: log2 ratio of Biotin-Ahx-Ub-VS probe labelling (fragment/DMSO); higher = less target engagement (more negative = stronger competition), active = hit call of the paper (q ≤ 0.05, log2 ratio ≤ -1)
Conditions in all cases: compound concentration: 200 uM; treatment time: 3 h
USP42 = target: T1, USP42 (UniProt Q9H9J4)
T1 sequence (whole entry): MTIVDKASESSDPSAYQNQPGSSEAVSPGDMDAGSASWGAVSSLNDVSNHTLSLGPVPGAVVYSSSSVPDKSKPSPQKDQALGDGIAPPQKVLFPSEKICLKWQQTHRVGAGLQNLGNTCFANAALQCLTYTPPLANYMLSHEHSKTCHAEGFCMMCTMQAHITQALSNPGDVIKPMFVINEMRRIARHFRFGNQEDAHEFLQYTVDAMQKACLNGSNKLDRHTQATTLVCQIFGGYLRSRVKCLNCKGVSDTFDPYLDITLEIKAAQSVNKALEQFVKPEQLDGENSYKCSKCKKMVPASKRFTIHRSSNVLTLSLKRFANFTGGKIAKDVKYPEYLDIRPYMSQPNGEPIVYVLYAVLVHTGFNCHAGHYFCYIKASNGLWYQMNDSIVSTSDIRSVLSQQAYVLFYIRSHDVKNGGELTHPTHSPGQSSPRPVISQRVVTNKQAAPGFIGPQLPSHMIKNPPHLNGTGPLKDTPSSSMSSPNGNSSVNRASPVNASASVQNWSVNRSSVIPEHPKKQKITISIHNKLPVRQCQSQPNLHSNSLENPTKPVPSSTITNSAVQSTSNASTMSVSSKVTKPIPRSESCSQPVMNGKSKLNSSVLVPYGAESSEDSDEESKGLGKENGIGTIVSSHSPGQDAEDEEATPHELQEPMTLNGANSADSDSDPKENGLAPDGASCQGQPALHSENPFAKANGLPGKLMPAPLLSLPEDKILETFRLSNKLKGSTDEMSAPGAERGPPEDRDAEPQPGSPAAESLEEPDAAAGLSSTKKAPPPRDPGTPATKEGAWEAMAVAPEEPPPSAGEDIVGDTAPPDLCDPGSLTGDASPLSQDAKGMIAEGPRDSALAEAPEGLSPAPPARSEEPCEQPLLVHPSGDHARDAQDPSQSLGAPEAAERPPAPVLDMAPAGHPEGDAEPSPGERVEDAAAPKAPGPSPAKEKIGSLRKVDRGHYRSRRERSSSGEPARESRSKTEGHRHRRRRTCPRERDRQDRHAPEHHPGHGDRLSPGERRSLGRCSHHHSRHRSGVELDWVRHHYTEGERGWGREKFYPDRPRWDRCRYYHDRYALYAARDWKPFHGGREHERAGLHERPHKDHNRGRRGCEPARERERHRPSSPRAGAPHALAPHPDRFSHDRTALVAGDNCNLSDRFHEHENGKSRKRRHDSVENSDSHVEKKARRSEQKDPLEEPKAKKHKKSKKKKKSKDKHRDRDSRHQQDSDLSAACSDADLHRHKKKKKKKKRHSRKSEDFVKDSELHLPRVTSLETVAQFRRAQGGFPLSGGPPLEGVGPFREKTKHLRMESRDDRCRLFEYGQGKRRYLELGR
Method in brief: (§1)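 Using Biotin-Ahx-Ub-VS at 0.5 µM final for 1 h, DUBs were labelled in HEK293T lysate (495 µg per sample) that had first been treated in triplicate with fragment at 200 µM or vehicle for 3 h. NeutrAvidin enrichment, LysC and trypsin digestion and diaPASEF LC-MS/MS followed. Spectronaut label-free quantities were global-median-normalised. Values are average log2 fragment/vehicle ratios by unpaired t-test, using proteins with ≥2 unique peptides.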

USP46 = USP46 (UniProt P62068)
Method in brief: as §1

USP47 = target: T2, USP47 (UniProt Q96K76)
T2 sequence (whole entry): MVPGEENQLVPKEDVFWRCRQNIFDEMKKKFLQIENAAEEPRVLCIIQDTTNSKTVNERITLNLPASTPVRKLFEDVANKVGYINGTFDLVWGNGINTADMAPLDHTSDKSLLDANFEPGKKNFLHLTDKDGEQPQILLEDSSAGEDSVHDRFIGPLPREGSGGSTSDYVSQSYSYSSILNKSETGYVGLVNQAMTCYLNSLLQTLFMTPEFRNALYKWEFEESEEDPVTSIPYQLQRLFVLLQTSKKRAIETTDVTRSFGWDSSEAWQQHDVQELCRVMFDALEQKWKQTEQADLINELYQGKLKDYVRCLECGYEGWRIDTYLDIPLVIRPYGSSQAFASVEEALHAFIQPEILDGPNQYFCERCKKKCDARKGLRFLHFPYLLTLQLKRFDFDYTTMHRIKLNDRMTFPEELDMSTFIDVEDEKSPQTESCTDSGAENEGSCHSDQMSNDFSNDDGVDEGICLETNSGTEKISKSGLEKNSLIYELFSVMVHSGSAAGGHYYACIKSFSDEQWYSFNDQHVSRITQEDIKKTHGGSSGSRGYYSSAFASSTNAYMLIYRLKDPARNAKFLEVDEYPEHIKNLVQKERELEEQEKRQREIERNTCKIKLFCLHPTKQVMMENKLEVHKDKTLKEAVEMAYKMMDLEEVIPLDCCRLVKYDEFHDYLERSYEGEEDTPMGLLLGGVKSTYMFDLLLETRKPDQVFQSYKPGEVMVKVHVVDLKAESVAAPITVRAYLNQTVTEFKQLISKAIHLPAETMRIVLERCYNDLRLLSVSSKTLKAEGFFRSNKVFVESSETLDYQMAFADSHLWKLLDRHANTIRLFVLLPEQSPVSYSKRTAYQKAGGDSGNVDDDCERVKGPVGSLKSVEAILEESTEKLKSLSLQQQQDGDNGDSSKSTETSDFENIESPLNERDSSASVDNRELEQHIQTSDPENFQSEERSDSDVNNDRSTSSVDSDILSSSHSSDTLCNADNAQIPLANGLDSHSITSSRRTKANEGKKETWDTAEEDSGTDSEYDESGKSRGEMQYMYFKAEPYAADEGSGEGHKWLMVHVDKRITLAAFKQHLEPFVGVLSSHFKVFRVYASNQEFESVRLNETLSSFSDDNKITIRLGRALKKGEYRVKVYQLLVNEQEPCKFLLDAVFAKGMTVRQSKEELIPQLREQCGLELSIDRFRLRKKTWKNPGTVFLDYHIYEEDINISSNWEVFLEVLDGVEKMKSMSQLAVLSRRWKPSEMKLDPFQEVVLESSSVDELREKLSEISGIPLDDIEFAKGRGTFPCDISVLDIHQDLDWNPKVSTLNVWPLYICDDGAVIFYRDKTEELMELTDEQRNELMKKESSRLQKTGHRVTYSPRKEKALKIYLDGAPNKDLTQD
Method in brief: as §1

USP48 = target: T3, USP48 (UniProt Q86UV5)
T3 sequence (whole entry): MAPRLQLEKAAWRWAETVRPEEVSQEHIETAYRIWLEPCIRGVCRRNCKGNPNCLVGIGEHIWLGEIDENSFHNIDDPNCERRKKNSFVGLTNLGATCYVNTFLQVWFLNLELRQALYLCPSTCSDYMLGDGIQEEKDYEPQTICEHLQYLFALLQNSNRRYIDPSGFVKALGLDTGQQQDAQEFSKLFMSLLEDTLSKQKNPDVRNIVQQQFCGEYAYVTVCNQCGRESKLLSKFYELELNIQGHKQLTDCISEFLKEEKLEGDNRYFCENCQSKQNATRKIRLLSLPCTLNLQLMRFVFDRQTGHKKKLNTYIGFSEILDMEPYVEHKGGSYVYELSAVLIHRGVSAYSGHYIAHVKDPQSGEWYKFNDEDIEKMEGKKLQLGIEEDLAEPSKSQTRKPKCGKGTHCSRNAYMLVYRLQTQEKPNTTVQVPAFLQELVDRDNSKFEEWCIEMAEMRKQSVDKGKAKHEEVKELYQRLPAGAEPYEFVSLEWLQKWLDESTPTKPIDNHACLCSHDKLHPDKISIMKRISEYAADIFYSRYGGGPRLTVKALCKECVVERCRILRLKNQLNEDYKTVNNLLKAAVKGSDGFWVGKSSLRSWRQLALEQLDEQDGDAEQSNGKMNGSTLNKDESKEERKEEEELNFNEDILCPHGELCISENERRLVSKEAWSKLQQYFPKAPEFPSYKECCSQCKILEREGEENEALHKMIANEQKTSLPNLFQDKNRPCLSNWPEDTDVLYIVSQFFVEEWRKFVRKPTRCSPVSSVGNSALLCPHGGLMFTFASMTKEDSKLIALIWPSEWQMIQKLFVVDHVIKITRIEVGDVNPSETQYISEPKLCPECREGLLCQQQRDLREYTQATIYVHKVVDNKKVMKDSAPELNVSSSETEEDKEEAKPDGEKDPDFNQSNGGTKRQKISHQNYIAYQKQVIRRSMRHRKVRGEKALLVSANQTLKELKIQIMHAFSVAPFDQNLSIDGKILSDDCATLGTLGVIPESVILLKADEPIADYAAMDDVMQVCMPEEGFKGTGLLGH
Method in brief: as §1

USP5 = target: T4, USP5 (UniProt P45974)
T4 sequence (whole entry): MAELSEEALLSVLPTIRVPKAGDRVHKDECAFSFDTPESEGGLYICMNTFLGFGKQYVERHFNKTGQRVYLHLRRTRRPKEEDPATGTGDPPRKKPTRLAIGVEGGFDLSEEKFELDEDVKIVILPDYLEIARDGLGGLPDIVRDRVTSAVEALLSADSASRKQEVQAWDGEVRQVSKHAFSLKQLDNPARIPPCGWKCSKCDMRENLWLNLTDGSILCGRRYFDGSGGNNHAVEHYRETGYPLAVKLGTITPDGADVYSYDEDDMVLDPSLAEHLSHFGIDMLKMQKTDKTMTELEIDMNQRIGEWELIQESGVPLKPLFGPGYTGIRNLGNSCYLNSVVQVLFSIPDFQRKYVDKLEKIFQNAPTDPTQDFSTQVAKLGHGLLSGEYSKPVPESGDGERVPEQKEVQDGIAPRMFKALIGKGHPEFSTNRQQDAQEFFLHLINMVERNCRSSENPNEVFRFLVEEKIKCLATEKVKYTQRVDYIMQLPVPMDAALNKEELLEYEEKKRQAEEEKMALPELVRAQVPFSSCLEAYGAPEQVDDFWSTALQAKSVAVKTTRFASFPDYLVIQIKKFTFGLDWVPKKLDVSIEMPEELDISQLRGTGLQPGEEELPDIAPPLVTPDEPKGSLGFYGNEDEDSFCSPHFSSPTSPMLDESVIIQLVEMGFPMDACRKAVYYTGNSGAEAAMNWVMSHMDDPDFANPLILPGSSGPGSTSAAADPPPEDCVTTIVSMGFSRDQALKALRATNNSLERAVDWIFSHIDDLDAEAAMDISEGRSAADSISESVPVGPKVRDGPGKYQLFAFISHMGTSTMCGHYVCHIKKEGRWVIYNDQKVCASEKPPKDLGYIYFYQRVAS
Method in brief: as §1

USP54 = USP54 (UniProt Q70EL1)
Method in brief: as §1

USP7 = USP7 (UniProt Q93009)
Method in brief: as §1

USP8 = target: T5, USP8 (UniProt P40818)
T5 sequence (whole entry): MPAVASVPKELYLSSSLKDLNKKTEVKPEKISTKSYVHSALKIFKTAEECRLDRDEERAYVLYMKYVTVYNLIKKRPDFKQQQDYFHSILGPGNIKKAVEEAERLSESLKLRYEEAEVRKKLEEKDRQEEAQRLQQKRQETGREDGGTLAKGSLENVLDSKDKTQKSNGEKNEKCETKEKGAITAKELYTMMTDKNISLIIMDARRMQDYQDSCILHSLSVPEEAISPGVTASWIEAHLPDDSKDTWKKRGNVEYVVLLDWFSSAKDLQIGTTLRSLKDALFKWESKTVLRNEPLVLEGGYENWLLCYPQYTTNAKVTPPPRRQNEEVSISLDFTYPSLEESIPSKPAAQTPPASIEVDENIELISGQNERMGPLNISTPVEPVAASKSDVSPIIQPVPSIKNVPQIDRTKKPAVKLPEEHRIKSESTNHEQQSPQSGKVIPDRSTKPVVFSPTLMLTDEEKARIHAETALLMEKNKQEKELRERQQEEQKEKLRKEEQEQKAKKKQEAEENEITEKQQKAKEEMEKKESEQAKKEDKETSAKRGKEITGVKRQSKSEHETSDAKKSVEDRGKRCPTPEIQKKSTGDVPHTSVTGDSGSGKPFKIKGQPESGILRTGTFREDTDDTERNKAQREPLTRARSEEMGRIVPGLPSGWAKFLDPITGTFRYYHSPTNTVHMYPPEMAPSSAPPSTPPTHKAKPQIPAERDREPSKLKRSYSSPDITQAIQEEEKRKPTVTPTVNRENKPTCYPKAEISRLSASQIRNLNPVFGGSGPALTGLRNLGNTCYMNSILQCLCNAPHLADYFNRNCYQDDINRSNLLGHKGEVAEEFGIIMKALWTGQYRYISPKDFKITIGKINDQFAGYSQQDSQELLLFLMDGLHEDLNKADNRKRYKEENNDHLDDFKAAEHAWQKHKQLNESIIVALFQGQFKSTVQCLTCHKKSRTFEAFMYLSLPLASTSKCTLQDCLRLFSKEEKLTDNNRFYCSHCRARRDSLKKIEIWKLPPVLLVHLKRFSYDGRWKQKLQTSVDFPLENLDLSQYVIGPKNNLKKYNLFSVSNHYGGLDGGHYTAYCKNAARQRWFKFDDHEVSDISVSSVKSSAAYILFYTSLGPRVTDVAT
Method in brief: as §1

USP9X = USP9X (UniProt Q93008)
Method in brief: as §1

UniProt O00487 = target: UniProt O00487
Method in brief: as §1

Measured: log2 ratio of Biotin-Ahx-Ub-VS probe labelling

USP7, sequence (Q93009 whole entry, looked up): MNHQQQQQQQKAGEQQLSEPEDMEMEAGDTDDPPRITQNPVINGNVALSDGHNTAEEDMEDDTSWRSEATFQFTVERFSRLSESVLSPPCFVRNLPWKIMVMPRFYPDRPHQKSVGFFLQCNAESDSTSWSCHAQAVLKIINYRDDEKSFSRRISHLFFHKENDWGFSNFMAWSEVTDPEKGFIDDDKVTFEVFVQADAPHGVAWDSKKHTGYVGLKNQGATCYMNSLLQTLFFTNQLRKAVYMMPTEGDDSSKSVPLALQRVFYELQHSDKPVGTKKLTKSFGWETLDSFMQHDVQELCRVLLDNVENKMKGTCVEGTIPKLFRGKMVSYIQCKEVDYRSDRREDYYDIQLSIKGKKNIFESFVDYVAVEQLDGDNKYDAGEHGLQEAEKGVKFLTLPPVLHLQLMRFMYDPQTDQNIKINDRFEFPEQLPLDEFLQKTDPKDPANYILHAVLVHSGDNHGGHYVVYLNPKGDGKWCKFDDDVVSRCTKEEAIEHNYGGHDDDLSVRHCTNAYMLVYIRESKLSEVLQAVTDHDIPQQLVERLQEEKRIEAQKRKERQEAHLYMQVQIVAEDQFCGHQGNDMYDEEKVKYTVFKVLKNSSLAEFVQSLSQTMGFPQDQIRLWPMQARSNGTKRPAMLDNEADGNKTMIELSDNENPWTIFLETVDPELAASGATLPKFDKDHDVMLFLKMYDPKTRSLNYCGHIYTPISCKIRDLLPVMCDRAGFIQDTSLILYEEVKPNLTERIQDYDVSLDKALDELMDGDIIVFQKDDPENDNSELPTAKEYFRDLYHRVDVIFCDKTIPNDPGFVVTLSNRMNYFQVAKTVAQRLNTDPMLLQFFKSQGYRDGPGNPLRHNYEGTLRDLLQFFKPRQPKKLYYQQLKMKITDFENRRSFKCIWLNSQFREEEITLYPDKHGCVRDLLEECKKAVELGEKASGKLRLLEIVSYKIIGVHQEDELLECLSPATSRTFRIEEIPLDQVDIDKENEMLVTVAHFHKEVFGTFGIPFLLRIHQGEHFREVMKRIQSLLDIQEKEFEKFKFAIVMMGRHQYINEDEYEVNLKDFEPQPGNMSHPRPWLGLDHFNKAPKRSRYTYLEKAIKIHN
USP54, sequence (Q70EL1 whole entry): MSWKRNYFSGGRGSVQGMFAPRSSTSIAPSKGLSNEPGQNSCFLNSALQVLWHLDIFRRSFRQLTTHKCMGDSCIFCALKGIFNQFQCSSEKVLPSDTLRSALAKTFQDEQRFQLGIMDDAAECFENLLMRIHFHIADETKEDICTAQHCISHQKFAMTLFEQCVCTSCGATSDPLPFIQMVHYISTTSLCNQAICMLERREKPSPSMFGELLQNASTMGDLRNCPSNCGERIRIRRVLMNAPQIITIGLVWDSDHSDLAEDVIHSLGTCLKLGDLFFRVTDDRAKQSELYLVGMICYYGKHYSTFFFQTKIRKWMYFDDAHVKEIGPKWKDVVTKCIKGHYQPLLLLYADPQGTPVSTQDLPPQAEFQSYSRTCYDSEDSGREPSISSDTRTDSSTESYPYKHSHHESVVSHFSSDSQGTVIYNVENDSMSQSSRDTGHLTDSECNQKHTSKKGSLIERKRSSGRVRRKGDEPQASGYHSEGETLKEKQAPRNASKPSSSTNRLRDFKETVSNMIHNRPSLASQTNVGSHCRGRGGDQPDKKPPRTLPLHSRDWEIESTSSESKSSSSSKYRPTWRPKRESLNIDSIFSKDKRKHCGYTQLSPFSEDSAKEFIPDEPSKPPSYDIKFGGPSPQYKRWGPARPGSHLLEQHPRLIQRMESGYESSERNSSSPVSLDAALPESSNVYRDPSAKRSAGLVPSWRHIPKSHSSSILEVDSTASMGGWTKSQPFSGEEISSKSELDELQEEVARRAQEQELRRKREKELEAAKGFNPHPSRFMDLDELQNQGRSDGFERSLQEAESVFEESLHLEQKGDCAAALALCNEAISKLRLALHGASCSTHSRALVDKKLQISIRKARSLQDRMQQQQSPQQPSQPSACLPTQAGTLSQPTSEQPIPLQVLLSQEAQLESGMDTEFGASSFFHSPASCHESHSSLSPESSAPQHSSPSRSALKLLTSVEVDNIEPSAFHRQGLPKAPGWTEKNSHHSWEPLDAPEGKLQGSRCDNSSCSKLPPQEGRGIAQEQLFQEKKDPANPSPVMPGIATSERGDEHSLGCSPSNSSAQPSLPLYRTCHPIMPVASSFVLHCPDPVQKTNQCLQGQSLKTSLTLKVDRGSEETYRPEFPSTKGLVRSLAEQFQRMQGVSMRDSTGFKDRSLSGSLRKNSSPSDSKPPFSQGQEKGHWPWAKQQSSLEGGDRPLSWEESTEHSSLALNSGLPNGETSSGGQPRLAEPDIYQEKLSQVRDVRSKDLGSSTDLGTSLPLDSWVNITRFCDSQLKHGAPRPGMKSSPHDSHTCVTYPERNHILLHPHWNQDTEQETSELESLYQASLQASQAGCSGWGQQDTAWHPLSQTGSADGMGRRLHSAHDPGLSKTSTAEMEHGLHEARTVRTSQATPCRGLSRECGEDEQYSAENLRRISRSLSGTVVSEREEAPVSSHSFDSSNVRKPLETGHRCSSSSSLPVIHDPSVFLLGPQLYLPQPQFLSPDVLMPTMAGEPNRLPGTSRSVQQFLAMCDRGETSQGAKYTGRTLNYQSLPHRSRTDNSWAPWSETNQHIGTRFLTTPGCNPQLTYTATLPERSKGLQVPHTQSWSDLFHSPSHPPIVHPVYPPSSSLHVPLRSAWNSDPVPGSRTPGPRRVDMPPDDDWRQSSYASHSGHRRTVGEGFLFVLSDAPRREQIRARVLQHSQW
USP46, sequence (P62068 whole entry): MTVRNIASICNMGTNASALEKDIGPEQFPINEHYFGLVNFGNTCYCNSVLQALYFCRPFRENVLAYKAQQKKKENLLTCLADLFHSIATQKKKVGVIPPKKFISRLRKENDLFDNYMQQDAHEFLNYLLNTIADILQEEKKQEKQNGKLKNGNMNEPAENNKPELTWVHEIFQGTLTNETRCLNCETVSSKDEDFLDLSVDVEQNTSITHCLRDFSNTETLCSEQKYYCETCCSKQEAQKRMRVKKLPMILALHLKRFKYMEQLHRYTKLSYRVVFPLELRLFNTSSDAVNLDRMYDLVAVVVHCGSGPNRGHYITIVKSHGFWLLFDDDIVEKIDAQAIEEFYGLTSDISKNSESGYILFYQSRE
UniProt O00487, sequence (O00487 whole entry): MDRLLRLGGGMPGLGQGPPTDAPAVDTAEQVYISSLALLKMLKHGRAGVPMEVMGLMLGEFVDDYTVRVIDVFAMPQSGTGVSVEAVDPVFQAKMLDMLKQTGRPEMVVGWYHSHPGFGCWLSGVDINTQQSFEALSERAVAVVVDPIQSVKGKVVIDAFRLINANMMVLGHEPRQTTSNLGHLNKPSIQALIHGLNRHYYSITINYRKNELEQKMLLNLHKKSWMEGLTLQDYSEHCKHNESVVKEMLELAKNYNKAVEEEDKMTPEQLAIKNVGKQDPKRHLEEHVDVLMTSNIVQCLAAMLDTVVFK

Cl.O=C(CCl)NCCc1ncc(F)cc1F
inactive: USP42 -0.132 | USP46 -0.0594 | USP47 0.122 | USP48 -0.466 | USP5 -0.0776 | USP54 -0.439 | USP7 -0.34 | USP8 -0.607 | USP9X -0.419 | UniProt O00487 -0.24

Cl.O=C(CCl)N1CCn2ncc(O)c2C1
inactive: USP42 -0.139 | USP46 -0.686 | USP47 -0.0187 | USP48 -0.559 | USP5 0.0938 | USP54 0.44 | USP7 -0.81 | USP8 -0.577 | USP9X -0.396 | UniProt O00487 -0.395
